Unmarked numbers belong to inactive results. Records with an inconclusive call do not appear. Active and inactive are the calls of the source. Unless noted, calls come from the whole dose curve; as a rule, active = well fitted curve in the direction sought with a large enough effect; inconclusive = small, poorly fitted or top-dose-only effect, or another doubt; inactive = no such curve, though single readings can be large; an effect the other way counts as inactive or inconclusive. Bounds are passed on as bounds.

The nature of assay [1]: AP1 Signaling Pathway (AID 357; active = well fitted curve in either direction with a large enough effect, not every such curve was filed as active;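 note: ME-180 reporter cells stimulated with EGF at its EC50 level; % is set by controls: 0 for no effect and ±100 for the full control effect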). Conditions: ME-180 AP-1-bla reporter, EGF-induced, beta-lactamase ratio, 5 h; at 7.69 µM (top of the series) unless noted. The gist of the method:
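Beta-lactamase reporter under AP-1 response element, ME-180 background. Stimulus: EC50 EGF. Compound exposure 5 h, 37 °C. Detection: CCF4, 2.5 h RT, 460/530 nm. Values: AC50 from titration.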

Assay [2] is described as follows: Stat Signaling Pathway (AID 446; active = well fitted curve in either direction with a large enough effect, not every such curve was filed as active;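 note: ME-180 cervical cancer cells given 40 pM IL-6 alongside compound; SIE-controlled beta-lactamase reporter measured as 460/530 nm FRET emission ratio; % is set by controls: 0 for no effect and ±100 for the full control effect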). The note with it: ME-180 SIE beta-lactamase reporter, IL-6 stimulated, 5 h; at 7.69 µM (top of the series) unless noted. The gist of the method: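 FRET read-out (405 nm excitation, 460/530 nm emission) of a beta-lactamase reporter under a STAT-inducible element in ME-180 cervical carcinoma cells. Cells with compound receive 40 pM IL-6 for 5 h. Values are normalised to AC90 stimulation and AC90 JAK-inhibitor controls.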

The target of assay [3] is Glucocorticoid receptor (Homo sapiens) (UniProt P04150). Put plainly: GR-GFP Redistribution (AID 450;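 active = compounds whose dose series gives a full or clear partial fitted curve of increased nuclear translocation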; note: potency is the fitted concentration of half-maximal effect). The note with it: U2OS GR-GFP nuclear translocation, laser cytometry, 2 h.
Assay [4] has the same target. Put plainly: GR-EFC Redistribution (AID 451; calls by dose curve; note: potency is the fitted concentration of half-maximal effect). Conditions: CHO-K1 GR-EFC translocation, beta-gal luminescence, 2 h. The essentials:
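Translocation of GR-ED fusion to nuclear EA restores b-gal, read by luminescence after 1 h room-temperature detection. Engineered CHO-K1 biosensor cells, 1,000/well, exposed 2 h at 37 C to titrations up to 46 uM final.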

For assay [5], the target named is Mitogen-activated protein kinase 10 (Mus musculus) (UniProt Q61831). Put plainly: JNK3 AlphaScreen Assay (AID 530; active = well fitted curve in either direction with a large enough effect, not every such curve was filed as active;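 note: kinase came from lysate of stimulated human HepG2 cells; signal reports phosphorylation of biotinylated GST-cJun 1-79 at Ser73 with 10 µM ATP; % is set by controls: 0 for no effect and ±100 for the full control effect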). The gist of the method:
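Kinase buffer: 20 mM Tris-HCl pH 7.6, 10 mM MgCl2, 1 mM DTT, 0.1 mM Na3VO4, 0.01% Tween-20; ATP 10 uM. Substrate biotin-GST-cJun(1-79), enzyme from activated HepG2 lysates. Detection by Ser73 phospho-antibody AlphaScreen.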

For assay [6], the target named is 3',5'-cyclic-AMP phosphodiesterase 4B (Homo sapiens) (UniProt Q07343). In words: qHTS Assay for Inhibitors of PDE-IV (AID 607; active = well fitted activation curve with a large enough effect in the main read-out, with a control signal flat, not every such curve was filed as active; note: % of control where 0% means no effect). The gist of the method: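 Cell-based read-out of cAMP via a modified cyclic nucleotide-gated channel and membrane potential dye (535/590 nm) in HEK293 cells expressing PDE4 endogenously. Compounds tested up to 22.9 uM final; 100 uM RO 20-1724 reference.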

Assay [7] is described as follows: qHTS Assay for Identification of Small Molecule Agonists for Hypoxia Response Element Signaling Pathway (AID 914; active = well fitted activation curve with a large enough effect in the signal ratio, with a control signal flat, not every such curve was filed as active; the % refers to the signal ratio; note: % of control where 0% means no effect). The note with it: ME-180 (cervical carcinoma) HRE-bla reporter, beta-lactamase ratio, CoCl2, 17 h; activation: active compounds read high. The essentials: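 Positive modulation of EC50 CoCl2-induced hypoxia response element signaling is measured in ME-180 cells with a beta-lactamase reporter. Compounds are titrated, incubation runs 17 hours, and %Activity derives from the blue/green ratio.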

Assay [8] addresses Dual specificity protein kinase CLK4 (Homo sapiens) (UniProt Q9HAZ1). Put plainly: qHTS Assay for Inhibitors of CDC-like Kinase 4 (Kinase-Glo Assay) (AID 1770). Note: nearly all actives have a fitted effect of over 65% in size. Note: potency is the fitted concentration of half-maximal effect. The essentials: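 Recombinant human Clk4 (25 nM) phosphorylated RS repeat peptide (100 uM) with 1 uM ATP in Tris pH 7.5/MgCl2/EGTA/DTT/Triton buffer for 4.5 h at room temperature. Residual ATP was quantified by Kinase-Glo luciferase luminescence.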

For assay [9], the target named is Ubiquitin carboxyl-terminal hydrolase 1 (Homo sapiens) (UniProt O94782). In words: Inhibitors of USP1/UAF1: Pilot qHTS (AID 504865).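 Note: rhodamine fluorescence freed from ubiquitin-rhodamine substrate followed over time; top concentration of the series differs between compounds; % is set by controls: 0 for no effect and ±100 for the full control effect; nearly all actives have a fitted effect of over 35% in size.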 The gist of the method: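 USP1/UAF1 complex (1nM) preincubated with compound 15 min at room temperature, then Ub-Rho substrate (150nM final) added. Fluorescence read kinetically at 480/540 nm, 6 reads every 60 seconds. Buffer: 50mM HEPES pH 7.8, 0.5mM EDTA, 0.1 mg/ml BSA, 1mM TCEP, 0.01% Tween-20.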

Assay [10] can be described thus: Primary qHTS for small molecule stabilizers of the endoplasmic reticulum resident proteome: Secreted ER Calcium Modulated Protein (SERCaMP) assay (AID 1508630). Note: % is set by controls: 0 for no effect and ±100 for the full control effect. The essentials:
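The SH-SY5Y reporter protocol was run at 3 concentrations up to 38.3 uM (primary) or 11 concentrations (follow-up): 16 h compound, 100 nM thapsigargin for 4 h, then extracellular luciferase luminescence.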

Assay [11] deals with Lysosomal acid glucosylceramidase (Homo sapiens) (UniProt P04062). In words: Glucocerebrosidase-p2 (AID 348; in the data active = potency below about 10 µM; note: potency is the fitted concentration of half-maximal effect). The note with it: purified GBA, blue fluorogenic substrate, 40 min. The essentials:
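Normal human glucocerebrosidase (0.2 nM) with blue fluorogenic substrate (80 uM final) in citrate/phosphate pH 5.9 with 10mM sodium taurocholate, 0.01% tween-20; 40 min RT, NaOH/glycine stop; fluorescence Ex 365/Em 440; AC50 from a titration from 0.6 nM upwards.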

A short description of assay [12]: NFAT Signaling Pathway (AID 444; active = well fitted curve in either direction with a large enough effect, not every such curve was filed as active). The note with it: Jurkat NFAT-bla M1, carbachol, beta-lactamase ratio, 5 h; at 7.69 µM (top of the series) unless noted. The gist of the method:
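Read-out: CCF4 FRET ratio (460 nm/530 nm) after 1 h RT dye loading, used for %activity and AC50 from titration series. Cells: Jurkat NFAT-β-lactamase/M1 line, treated with compound plus 1 uM carbachol for 5 h, 37 °C.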

The target of assay [13] is Dual specificity protein kinase CLK4 (Homo sapiens) (UniProt Q9HAZ1). Put plainly: qHTS Assay for Inhibitors of CDC-like Kinase 4 (ADP-FP Assay) (AID 1795). Note: nearly all actives have a fitted effect of over 60% in size. Note: potency is the fitted concentration of half-maximal effect. The gist of the method:
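Recombinant human Clk4 (6.25 nM) phosphorylated RS repeat peptide (100 uM) with 1 uM ATP in Tris pH 7.5/MgCl2/EGTA/DTT/Triton buffer for one hour. ADP was quantified by Transcreener competitive fluorescence polarization against an ADP calibration curve.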

The target of assay [14] is Cytochrome P450 1A2 (Homo sapiens) (UniProt P05177). In words: p450-cyp1a2 (AID 410; calls by dose curve; note: potency is the fitted concentration of half-maximal effect). The essentials:
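Read-out is luminescence from luciferin produced by CYP1A2 demethylation of Luciferin-ME (100uM, at Km). Detection reagent stopped the 60 min NADPH-dependent reaction; signals were normalized to 57 uM furafylline.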

The target of assay [15] is Cytochrome P450 3A4 (Homo sapiens) (UniProt P08684). In words: qHTS Assay for Activators of Cytochrome P450 3A4 (AID 885). Note: nearly all actives have a fitted effect of over 65% in size. The gist of the method: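 Luminescent readout of luciferin formed from 25 uM Luciferin-PPXE (KM level) by 20 nM CYP3A4 in 200 mM KPO4, with 60 min NADPH-driven reaction at room temperature after 10 min compound exposure. Ketoconazole (57 uM) defined 100% inhibition.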

Assay [16] shares this target. Put plainly: qHTS Assay for Inhibitors and Substrates of Cytochrome P450 3A4 (AID 884). Note: nearly all actives have a fitted effect of over 50% in size. Note: potency is the fitted concentration of half-maximal effect. The gist of the method: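 Luminescent readout of luciferin produced by CYP3A4 (20 nM) dealkylation of Luciferin-PPXE, 25 uM (its KM). NADPH-driven reaction ran 60 min at RT after 10 min compound preincubation; data scaled to 57 uM ketoconazole as 100% inhibition.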
The target in assay [17] is Cytochrome P450 2C19 (Homo sapiens) (UniProt P33261). Put plainly: qHTS Assay for Inhibitors and Substrates of Cytochrome P450 2C19 (AID 899). Note: potency is the fitted concentration of half-maximal effect; nearly all actives have a fitted effect of over 60% in size. The gist of the method:
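Reactions contain 5nM enzyme, 10uM Luciferin-H EGE (KM) and 50mM KPO4; compound preincubates 10 min at 37C, NADPH regeneration starts turnover for 60 min. Luminescence after detection reagent gives activity.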

In assay [18] the target is Dual specificity protein kinase CLK4 (Homo sapiens) (UniProt Q9HAZ1). Put plainly: qHTS Assay for Inhibitors of CDC-like Kinase 4 (ADP-Glo Assay) (AID 1771). Note: nearly all actives have a fitted effect of over 70% in size. Note: potency is the fitted concentration of half-maximal effect. The essentials:
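In this ADP-Glo format, 1 uM ATP and 100 uM RS peptide served as substrates for 25 nM Clk4 in Mg2+/EGTA/DTT/Triton buffer; reactions ran 1 hr at room temperature before luminescent ADP quantification.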

The target of assay [19] is Cytochrome P450 2D6 (Homo sapiens) (UniProt P10635). Put plainly: qHTS Assay for Inhibitors and Substrates of Cytochrome P450 2D6 (AID 891). Note: potency is the fitted concentration of half-maximal effect; nearly all actives have a fitted effect of over 60% in size. The gist of the method: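 Luminescent read-out of luciferin formed by 5 nM human CYP2D6 demethylating 30 uM Luciferin-ME EGE (Km level) over 60 min at room temperature after NADPH regeneration addition. Data normalized to full inhibition by 1.43 uM quinidine.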

3',5'-cyclic-AMP phosphodiesterase 4B (Homo sapiens), sequence (Q07343 whole entry, looked up): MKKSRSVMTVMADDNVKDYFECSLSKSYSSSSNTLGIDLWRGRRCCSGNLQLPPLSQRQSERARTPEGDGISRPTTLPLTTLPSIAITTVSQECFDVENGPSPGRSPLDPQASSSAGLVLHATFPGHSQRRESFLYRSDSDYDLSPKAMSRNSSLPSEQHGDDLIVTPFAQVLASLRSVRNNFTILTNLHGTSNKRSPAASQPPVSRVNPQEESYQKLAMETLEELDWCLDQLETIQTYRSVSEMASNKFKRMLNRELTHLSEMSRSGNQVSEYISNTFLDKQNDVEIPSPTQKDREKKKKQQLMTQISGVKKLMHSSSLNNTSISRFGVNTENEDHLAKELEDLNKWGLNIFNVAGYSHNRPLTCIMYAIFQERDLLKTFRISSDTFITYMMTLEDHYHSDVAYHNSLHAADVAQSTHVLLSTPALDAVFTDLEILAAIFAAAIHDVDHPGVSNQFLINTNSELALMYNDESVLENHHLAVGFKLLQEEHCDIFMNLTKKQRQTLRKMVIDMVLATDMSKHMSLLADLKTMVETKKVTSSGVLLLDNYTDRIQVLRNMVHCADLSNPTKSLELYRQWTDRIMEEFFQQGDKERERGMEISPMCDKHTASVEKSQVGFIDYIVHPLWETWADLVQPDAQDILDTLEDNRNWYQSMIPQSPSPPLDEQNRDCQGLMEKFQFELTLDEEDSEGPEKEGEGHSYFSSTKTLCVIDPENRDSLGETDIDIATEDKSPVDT
Glucocorticoid receptor (Homo sapiens), sequence (P04150 whole entry, looked up): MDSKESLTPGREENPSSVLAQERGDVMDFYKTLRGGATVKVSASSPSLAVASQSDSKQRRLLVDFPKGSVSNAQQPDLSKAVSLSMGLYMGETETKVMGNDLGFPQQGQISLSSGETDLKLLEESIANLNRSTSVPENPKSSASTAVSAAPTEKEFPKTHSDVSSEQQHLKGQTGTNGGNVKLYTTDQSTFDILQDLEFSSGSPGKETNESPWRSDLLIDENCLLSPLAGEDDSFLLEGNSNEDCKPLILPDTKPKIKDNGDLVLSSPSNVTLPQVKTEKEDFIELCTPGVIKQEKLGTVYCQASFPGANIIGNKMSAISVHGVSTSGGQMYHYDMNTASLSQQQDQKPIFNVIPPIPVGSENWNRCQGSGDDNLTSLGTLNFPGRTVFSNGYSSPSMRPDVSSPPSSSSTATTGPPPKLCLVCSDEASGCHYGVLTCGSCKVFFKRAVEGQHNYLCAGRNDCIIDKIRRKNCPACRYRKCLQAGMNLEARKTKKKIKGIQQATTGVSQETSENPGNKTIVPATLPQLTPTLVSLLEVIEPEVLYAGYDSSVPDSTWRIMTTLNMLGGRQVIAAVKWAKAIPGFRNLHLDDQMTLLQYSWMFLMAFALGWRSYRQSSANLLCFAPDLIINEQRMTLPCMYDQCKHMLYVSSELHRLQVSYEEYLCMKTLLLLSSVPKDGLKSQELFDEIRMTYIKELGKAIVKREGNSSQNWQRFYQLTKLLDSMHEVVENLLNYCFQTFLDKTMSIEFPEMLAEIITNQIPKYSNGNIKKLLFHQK
Cytochrome P450 3A4 (Homo sapiens), sequence (P08684 whole entry, looked up): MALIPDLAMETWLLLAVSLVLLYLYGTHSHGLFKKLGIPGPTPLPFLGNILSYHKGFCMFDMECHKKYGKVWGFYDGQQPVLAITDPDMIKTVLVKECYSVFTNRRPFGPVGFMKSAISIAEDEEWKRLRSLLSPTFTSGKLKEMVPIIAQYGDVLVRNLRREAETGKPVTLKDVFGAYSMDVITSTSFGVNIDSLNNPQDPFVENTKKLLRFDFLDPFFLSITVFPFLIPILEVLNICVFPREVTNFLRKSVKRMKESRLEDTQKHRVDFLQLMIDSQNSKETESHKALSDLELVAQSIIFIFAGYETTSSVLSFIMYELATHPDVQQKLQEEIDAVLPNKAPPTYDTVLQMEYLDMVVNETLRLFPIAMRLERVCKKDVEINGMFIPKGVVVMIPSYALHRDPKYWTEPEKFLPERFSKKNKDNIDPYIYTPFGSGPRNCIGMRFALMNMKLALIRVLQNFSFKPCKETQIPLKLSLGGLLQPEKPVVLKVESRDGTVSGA
Cytochrome P450 2C19 (Homo sapiens), sequence (P33261 whole entry, looked up): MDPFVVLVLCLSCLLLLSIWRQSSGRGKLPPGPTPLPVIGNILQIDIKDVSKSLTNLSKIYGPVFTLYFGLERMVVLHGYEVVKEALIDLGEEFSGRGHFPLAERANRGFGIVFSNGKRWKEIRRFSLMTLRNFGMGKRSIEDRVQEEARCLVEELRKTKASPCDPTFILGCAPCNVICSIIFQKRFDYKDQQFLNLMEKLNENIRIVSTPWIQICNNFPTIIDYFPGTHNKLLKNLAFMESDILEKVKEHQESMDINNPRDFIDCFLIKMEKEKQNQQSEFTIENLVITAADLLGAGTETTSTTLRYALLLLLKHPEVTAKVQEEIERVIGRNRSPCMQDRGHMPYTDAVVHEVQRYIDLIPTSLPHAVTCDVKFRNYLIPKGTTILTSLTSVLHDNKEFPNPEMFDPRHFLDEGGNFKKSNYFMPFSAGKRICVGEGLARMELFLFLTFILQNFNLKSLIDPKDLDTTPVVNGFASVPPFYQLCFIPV
Dual specificity protein kinase CLK4 (Homo sapiens), sequence (Q9HAZ1 whole entry, looked up): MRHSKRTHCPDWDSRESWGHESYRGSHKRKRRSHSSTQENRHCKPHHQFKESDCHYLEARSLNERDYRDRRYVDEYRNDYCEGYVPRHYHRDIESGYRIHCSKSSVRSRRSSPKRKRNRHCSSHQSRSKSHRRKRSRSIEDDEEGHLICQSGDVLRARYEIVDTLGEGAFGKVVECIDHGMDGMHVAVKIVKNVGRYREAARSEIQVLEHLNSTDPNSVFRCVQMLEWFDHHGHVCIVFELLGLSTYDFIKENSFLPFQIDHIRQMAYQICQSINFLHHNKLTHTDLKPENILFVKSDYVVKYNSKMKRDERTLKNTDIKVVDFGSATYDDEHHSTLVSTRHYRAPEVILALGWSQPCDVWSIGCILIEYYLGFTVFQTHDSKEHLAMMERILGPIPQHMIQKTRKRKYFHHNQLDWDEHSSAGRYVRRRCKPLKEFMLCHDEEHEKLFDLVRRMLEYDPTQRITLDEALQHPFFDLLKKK
Lysosomal acid glucosylceramidase (Homo sapiens), sequence (P04062 whole entry, looked up): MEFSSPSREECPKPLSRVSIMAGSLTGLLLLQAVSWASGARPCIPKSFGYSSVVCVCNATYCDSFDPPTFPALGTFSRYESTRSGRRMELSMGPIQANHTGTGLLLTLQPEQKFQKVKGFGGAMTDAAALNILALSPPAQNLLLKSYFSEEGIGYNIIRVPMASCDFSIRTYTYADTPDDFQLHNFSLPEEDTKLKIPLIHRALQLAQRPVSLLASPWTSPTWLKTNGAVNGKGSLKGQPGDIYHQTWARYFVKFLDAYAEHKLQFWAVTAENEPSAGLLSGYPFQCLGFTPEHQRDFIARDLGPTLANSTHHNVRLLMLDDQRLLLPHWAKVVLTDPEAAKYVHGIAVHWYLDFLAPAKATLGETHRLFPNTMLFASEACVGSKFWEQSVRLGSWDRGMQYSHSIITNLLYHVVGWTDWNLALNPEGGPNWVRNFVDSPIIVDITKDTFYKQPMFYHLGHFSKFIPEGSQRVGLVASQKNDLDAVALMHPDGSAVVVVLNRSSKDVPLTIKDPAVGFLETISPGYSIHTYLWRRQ
Cytochrome P450 1A2 (Homo sapiens), sequence (P05177 whole entry, looked up): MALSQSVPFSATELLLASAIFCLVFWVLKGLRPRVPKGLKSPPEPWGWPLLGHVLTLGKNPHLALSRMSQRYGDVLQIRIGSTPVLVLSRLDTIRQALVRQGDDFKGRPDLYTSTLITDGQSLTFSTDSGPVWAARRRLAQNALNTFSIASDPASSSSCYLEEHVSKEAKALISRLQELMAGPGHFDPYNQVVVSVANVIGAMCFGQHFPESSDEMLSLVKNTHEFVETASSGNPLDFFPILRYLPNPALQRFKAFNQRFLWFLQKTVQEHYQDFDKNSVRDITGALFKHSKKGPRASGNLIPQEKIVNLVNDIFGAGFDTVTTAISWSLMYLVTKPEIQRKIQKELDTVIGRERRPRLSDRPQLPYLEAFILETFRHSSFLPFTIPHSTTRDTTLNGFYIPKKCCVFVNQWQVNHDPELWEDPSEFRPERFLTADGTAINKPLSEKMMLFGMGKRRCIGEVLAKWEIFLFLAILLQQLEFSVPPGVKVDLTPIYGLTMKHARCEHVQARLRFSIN
Ubiquitin carboxyl-terminal hydrolase 1 (Homo sapiens), sequence (O94782 whole entry, looked up): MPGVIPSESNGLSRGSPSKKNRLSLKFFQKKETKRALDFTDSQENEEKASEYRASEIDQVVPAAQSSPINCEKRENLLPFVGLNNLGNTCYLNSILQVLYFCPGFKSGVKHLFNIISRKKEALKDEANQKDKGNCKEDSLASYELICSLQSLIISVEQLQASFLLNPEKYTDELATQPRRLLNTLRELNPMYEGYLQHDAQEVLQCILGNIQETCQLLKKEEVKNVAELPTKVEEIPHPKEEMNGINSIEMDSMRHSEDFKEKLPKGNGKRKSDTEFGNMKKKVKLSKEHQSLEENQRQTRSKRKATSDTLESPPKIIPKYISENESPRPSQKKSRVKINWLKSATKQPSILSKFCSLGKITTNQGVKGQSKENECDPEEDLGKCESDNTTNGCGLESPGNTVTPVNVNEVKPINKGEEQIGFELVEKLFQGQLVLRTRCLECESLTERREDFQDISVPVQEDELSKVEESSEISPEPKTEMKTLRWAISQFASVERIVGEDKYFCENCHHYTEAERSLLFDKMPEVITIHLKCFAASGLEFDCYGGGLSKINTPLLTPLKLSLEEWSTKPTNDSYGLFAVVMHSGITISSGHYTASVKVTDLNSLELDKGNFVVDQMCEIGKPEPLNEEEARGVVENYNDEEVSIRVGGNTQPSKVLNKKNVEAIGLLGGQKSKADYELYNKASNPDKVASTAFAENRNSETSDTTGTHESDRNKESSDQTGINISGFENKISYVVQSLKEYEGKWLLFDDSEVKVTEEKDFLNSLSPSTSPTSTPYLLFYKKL

With `CN(C)c1ccc(-c2ccc3ncnc(N(C)Cc4ccco4)c3c2)cc1`, in assay [1], the activity change, negative = inhibition is -28.7%. Further, the activity, negative = inhibition in assay [2] was -0.793%. Moreover, the figures for the Potency in assay [3], in [4] and in assay [8] were over 46 µM, over 46 µM and 8.91 µM (active), respectively. The Potency result in assay [5], in [6] and in assay [9] was “inactive” throughout. The activation in assay [7] was -3.37%. Further, in assay [10], the outcome was inactive.
As to `Cn1cc(-c2nc3cnc(OCc4ccccc4)nc3n(CCC#N)c2=O)c2ccccc21`, the values for the Potency in assay [11], in [3] and in assay [4] were over 11.4 µM, over 46 µM and over 46 µM, respectively. Besides, the activity change, negative = inhibition in assay [12] was 9.29%. Besides, the activity, negative = inhibition in assay [2] is 27.1%. Moreover, the Potency entry in assay [5], in [6], in assay [8], in assay [13] and in [9] was “inactive” throughout. The result in assay [10] was inactive.
In the case of `Cc1cnc(CNc2nc(-c3ccoc3)nc3ccccc23)cn1`, the Potency is over 11.4 µM in assay [11], 2 µM (active) in [14], over 46 µM in [3] and over 46 µM in [4]. In addition, the activity change, negative = inhibition in assay [1] was -13.5%. Further, in [2], the activity, negative = inhibition is 9.84%. In addition, the Potency entry in assay [5], in [6], in assay [15], in [8] and in assay [9] was “inactive” in each case. Further, the activation in assay [7] is -5.75%. Besides, the outcome in assay [10] was inactive.
With `COc1ccc2[nH]cc(CCNc3ccnc(-c4c(C)noc4C)n3)c2c1`, the Potency in assay [11] is over 11.4 µM; in assay [14], 2 µM (active); in assay [3], over 46 µM; in assay [4] it was over 46 µM; in [16], 2.51 µM (active); in assay [17] it was 1.58 µM (active). In addition, the activity change, negative = inhibition was -4.62% in assay [1] and 9.64% in assay [12]. The activity, negative = inhibition in [2] was -5.35%. Moreover, the Potency entry in [5], in assay [6], in assay [15], in [18], in assay [13] and in assay [9] was “inactive” in each case. In addition, the outcome in assay [10] was inactive.
Regarding `Clc1ccccc1-c1cc(NCc2ccccc2)ncn1`, the Potency in [11] is over 11.4 µM; in assay [14], 3.98 µM (active); in assay [3], over 46 µM; in [4] it was over 46 µM; in assay [17], 7.94 µM (active); in [8] it was 25.1 µM (active). Also, the values for the activity change, negative = inhibition in assay [1] and in assay [12] were 0.871% and 1.92%, respectively. For the same compound, the activity, negative = inhibition in [2] was 4.36%. The Potency entry in [5] and in [16] was “inactive” in each case. Also, the result in assay [10] was inactive.
Turning to `COc1ccccc1CNc1ncnc2ccc(-c3ccc4c(c3)OCO4)cc12`, the Potency was over 11.4 µM in assay [11]; 0.794 µM (active) in assay [14]; over 46 µM in [3]; over 46 µM in [4]; 1.26 µM (active) in [16]; 0.794 µM (active) in assay [19]. Moreover, the Potency was 3.16 µM (active) in assay [17], 0.0794 µM (active) in assay [8] and 0.0251 µM (active) in assay [13]. For the same compound, in assay [12], the activity change, negative = inhibition was -26.5%. For the same compound, the activity, negative = inhibition in assay [2] was -7.21%. In addition, the Potency result in [5], in [15] and in assay [9] was “inactive” each time. The outcome in assay [10] was inactive.
Turning to `Cc1ccccc1-c1nccc(NCc2cccnc2)n1`, the Potency in assay [11] was over 11.4 µM; in assay [14], 0.2 µM (active); in [3] it was over 46 µM; in [4], over 46 µM; in [16], 3.98 µM (active); in assay [17], 5.01 µM (active). Moreover, the Potency in assay [18] is 28.2 µM (active). Further, the figures for the activity change, negative = inhibition in assay [1] and in assay [12] were 13% and 3.23%, respectively. Moreover, the activity, negative = inhibition in assay [2] was -15.6%. The Potency result in [5], in [6], in assay [15], in assay [13] and in [9] was “inactive” throughout. Besides, the outcome in assay [10] was inactive.

These data come from PubChem BioAssay (NCATS).
